In PubChem BioAssay AID624405 (Broad Institute, 2012):
The campaign covered roughly 1,900 compounds. About 250 (13%) were called active. Roughly 4% stayed inconclusive and do not appear here. Not all results are given here. Potency and affinity values are given separately. Unmarked numbers belong to inactive results.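 How the source made its calls: active means fitted curve reaches 40% rescue activity at or below the top valid dose, in every test run; inconclusive means test runs disagree, some active and some inactive; inactive means every run misses the threshold or moves the wrong way.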

Assay: rescue of simvastatin-induced ATP loss – cell-based, C2C12 myotubes, ATP luminescence, cherry pick, dose response (AID 624405);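 further: myotubes are challenged with simvastatin at 10 µM to lower ATP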
Settings: 48 h, scaled: DMSO wells 0, geranylgeraniol wells 100; series mostly up to 19.5 µM; rescue activity (ATP increase): at the top concentration
With `C[C@H](CO)N1C[C@H](C)[C@@H](CN(C)CC2CCCCC2)Oc2ccc(NS(=O)(=O)c3ccc(Cl)cc3)cc2CC1=O` the “rescue activity (ATP increase)” value was 1.8%. In the case of `C[C@@H]1CN([C@H](C)CO)C(=O)Cc2cc(NS(=O)(=O)c3ccc(F)cc3)ccc2O[C@H]1CN(C)CC1CCCCC1`, the “rescue activity (ATP increase)” value is reported as 34.5%. For `COc1ccc(S(=O)(=O)Nc2ccc3c(c2)CC(=O)N([C@@H](C)CO)C[C@H](C)[C@@H](CN(C)Cc2ccccc2)O3)cc1`, the “rescue activity (ATP increase)” value was 23.1% [at 21 µM]. With `C[C@@H]1CN([C@H](C)CO)C(=O)Cc2cc(NS(=O)(=O)c3ccc(Cl)cc3)ccc2O[C@H]1CN(C)Cc1ccc2c(c1)OCO2` the “rescue activity (ATP increase)” value was 32.8%. For `C[C@@H]1CN([C@H](C)CO)C(=O)Cc2cc(NS(=O)(=O)c3ccc(Cl)cc3)ccc2O[C@@H]1CN(C)Cc1ccc(C(F)(F)F)cc1`, the “rescue activity (ATP increase)” value was 18.6% [at 21 µM]. With `COc1ccc(S(=O)(=O)Nc2ccc3c(c2)C(=O)N([C@H](C)CO)C[C@@H](C)[C@H](CN(C)S(=O)(=O)c2ccc(F)cc2)OCCCC[C@@H](C)O3)cc1` the “rescue activity (ATP increase)” value was 2.19%. For `CCn1c(CSc2nc3ccccc3[nH]2)n[nH]c1=S`, the “rescue activity (ATP increase)” value was 9.59%. For `COc1ccc(S(=O)(=O)Nc2ccc3c(c2)CC(=O)N([C@@H](C)CO)C[C@@H](C)[C@H](CN(C)Cc2ccc(Oc4ccccc4)cc2)O3)cc1`, the “rescue activity (ATP increase)” value was 12.1%. In the case of `COc1cc(C)c(C(C)C)cc1S(=O)(=O)NCCCn1ccnc1`, the “rescue activity (ATP increase)” value is reported as -23%. With `COC(=O)c1sc(S(=O)(=O)Nc2ccc3cn[nH]c3c2)c(C(=O)OC)c1C` the “rescue activity (ATP increase)” value was 9.54%. With `C[C@H](CO)N1C[C@H](C)[C@H](CN(C)S(=O)(=O)c2ccccc2)OCCCC[C@H](C)Oc2ccc(NS(C)(=O)=O)cc2C1=O` the “rescue activity (ATP increase)” value was -26.8% [at 21 µM]. In the case of `COc1ccc(-n2c(SCC(=O)N3CCCCC3)nc(O)cc2=O)cc1`, the “rescue activity (ATP increase)” value is reported as -3.25%. With `CCOC(=O)N1CCN(C(=O)C2CC(c3ccccc3OC)=NO2)CC1` (stereo not drawn) the “rescue activity (ATP increase)” value was 23.9%. In the case of `COc1cc2oc3ccccc3c2cc1N(CC(=O)N1CCCCC1)S(=O)(=O)c1ccc(C)cc1`, the “rescue activity (ATP increase)” value is reported as 36.4%. For `Cn1ncc(Cl)c1C(=O)Nc1cccnc1`, the “rescue activity (ATP increase)” value was 2.26%. In the case of `O=C(O)C1CCCCC1C(=O)Nc1ccccn1` (stereo not drawn), the “rescue activity (ATP increase)” value is reported as 5.23%. With `CC1CCN(C(=O)c2cc(F)c(F)cc2Cl)CC1` the “rescue activity (ATP increase)” value was 4.84%. With `CCCCCCC(=O)N1CCN(c2cc3c(cc2F)c(=O)c(C(=O)O)cn3CC)CC1` the “rescue activity (ATP increase)” value was 27%. For `CCOc1ccccc1Nc1nc(N)nc(Cl)c1CC`, the “rescue activity (ATP increase)” value was -26.2%. For `O=C(NCc1cccnc1)C1CC(=O)N(CCc2ccccc2)C1` (stereo not drawn), the “rescue activity (ATP increase)” value was 4.7%. For `CCOC(=O)N1CCN(c2c(N3CCN(c4cc(C)ccc4C)CC3)c(=O)c2=O)CC1`, the “rescue activity (ATP increase)” value was -33.8%. With `C[C@H]1CN([C@@H](C)CO)C(=O)c2cccc(NS(=O)(=O)c3cccs3)c2O[C@@H]1CN(C)Cc1ccc(Oc2ccccc2)cc1` the “rescue activity (ATP increase)” value was 10.6%. For `C[C@H](CO)N1C[C@H](C)[C@@H](CN(C)Cc2ccc3c(c2)OCO3)Oc2ccc(NS(=O)(=O)c3ccc(F)cc3)cc2CC1=O`, the “rescue activity (ATP increase)” value was 27.9%. In the case of `CCCS(=O)(=O)N1CCCC(C(=O)N2CCN(c3ccccc3)CC2)C1` (stereo not drawn), the “rescue activity (ATP increase)” value is reported as -9.27%. In the case of `COc1ccc(OC)c(CNC(=O)C2CCCN(c3nc4ccccc4o3)C2)c1` (stereo not drawn), the “rescue activity (ATP increase)” value is reported as 16.2%. With `CN(C)c1nc(Oc2ccc(C(=O)OCC(=O)Nc3ccccc3)cc2)nc(N(C)C)n1` the “rescue activity (ATP increase)” value was 15.2%. In the case of `COc1ccc(C#Cc2ccc3c(c2)O[C@H](CN(C)C(=O)Nc2cccc(OC)c2)[C@@H](C)CN([C@H](C)CO)S3(=O)=O)cc1`, the “rescue activity (ATP increase)” value is reported as 16%. In the case of `C[C@H](CO)N1C[C@H](C)[C@H](CN(C)C(=O)Cc2ccccc2)OCCCC[C@H](C)Oc2ccc(NC(=O)Nc3ccc(C(F)(F)F)cc3)cc2C1=O`, the “rescue activity (ATP increase)” value is reported as -24.6%. In the case of `Cc1csc2nc(CNC(=O)c3cccc(C(F)(F)F)c3)cn12`, the “rescue activity (ATP increase)” value is reported as 0.276%. For `O=C(NCC(=O)N(Cc1cccs1)C(C(=O)NC1CCCCC1)c1cccnc1)c1ccco1` (stereo not drawn), the “rescue activity (ATP increase)” value was 20.5%. In the case of `O=C(Nc1ccccc1Cl)N1C[C@H]2[C@@H](c3ccccc31)[C@@H](CO)N2Cc1ccccc1`, the “rescue activity (ATP increase)” value is reported as -27.8%. For `COc1ccc(N2C(=O)CSC23C(=O)Nc2ccccc23)cc1` (stereo not drawn), the “rescue activity (ATP increase)” value was -5.68%. In the case of `C[C@@H]1CCCCO[C@H](CN(C)S(=O)(=O)c2ccc(Cl)cc2)[C@H](C)CN([C@H](C)CO)C(=O)c2cc(NS(C)(=O)=O)ccc2O1`, the “rescue activity (ATP increase)” value is reported as -3.42%. For `C[C@H](CO)N1C[C@H](C)[C@@H](CN(C)Cc2ccc(C(F)(F)F)cc2)Oc2ccc(NC(=O)C3CCCCC3)cc2CC1=O`, the “rescue activity (ATP increase)” value was 8.41%. With `N#Cc1ccc(C(=O)NCC(c2ccco2)N2CCCCC2)cc1` (stereo not drawn) the “rescue activity (ATP increase)” value was 0.531%. With `CC(C)(C)n1nnnc1C(c1cccnc1)N1CCN(c2ccccc2F)CC1` (stereo not drawn) the “rescue activity (ATP increase)” value was -17.2%. In the case of `CCOC(=O)c1sc(NCC2CCCO2)nc1C` (stereo not drawn), the “rescue activity (ATP increase)” value is reported as 52.4%. With `Cc1noc(C)c1S(=O)(=O)Nc1cccc2c1O[C@@H](CN(C)S(C)(=O)=O)[C@@H](C)CN([C@H](C)CO)C2=O` the “rescue activity (ATP increase)” value was -9.16%. For `C[C@@H]1CN([C@@H](C)CO)C(=O)c2cccc(NC(=O)c3ccc(-c4nccs4)cc3)c2O[C@@H]1CN(C)Cc1ccc(C(F)(F)F)cc1`, the “rescue activity (ATP increase)” value was 49.7%. With `CC(C)(C)C(=O)Nc1ccc(C(=O)NCc2cccnc2)cc1` the “rescue activity (ATP increase)” value was -47%. With `COc1cc(OC)cc(C(=O)NCc2cccnc2)c1` the “rescue activity (ATP increase)” value was 0.241%. With `CCOC(=O)c1nnc(-c2ccc(C)cc2)nc1Sc1ccc(Cl)cc1` the “rescue activity (ATP increase)” value was 28%. In the case of `COc1cnc(N(C)C)nc1Sc1ccc(Cl)cc1`, the “rescue activity (ATP increase)” value is reported as -4.1%.
